Assay outcomes (PubChem BioAssay)
In the library only some 3.4% were active in any assay of this set; here they are far more common.
PP1 inh: PP1-alpha phosphatase inhibitors, primary screen, counter-screen for PP5 inhibitor project, biochemical, fluorescence, OMFP substrate, single point. Serine/threonine-protein phosphatase PP1-alpha catalytic subunit (Homo sapiens), P62136. inhibition, % at 6.7 µM. purified PP1alpha. hit rate 0.9% among 320,000. AID 2235, 2010;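 active = inhibition above the mean inhibition of all tested compounds plus 3 SD, computed separately for each screening campaign, cut at about 15% in these data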
Target sequence (P62136 whole entry, looked up): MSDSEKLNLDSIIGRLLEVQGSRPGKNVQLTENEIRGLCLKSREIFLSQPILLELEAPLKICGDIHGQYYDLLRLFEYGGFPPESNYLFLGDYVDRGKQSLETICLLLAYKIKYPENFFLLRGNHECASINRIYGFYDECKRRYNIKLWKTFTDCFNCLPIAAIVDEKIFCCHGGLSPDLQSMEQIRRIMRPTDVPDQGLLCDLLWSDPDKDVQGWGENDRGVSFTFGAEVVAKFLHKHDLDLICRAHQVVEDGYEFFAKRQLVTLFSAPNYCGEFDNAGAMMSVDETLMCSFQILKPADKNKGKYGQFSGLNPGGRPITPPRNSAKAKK
PAFAH1B2 FP inh: PAFAH1B2 enzyme inhibitors, primary screen, biochemical, fluorescence polarization, human; recombinant PAFAH1B2, FP-rhodamine activity probe; hit rate 1.2% among 340,000; AID 492953, 2010; inhibition, % at 3.39 µM; Platelet-activating factor acetylhydrolase IB subunit alpha2 (Homo sapiens), P68402;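 active = inhibition above the mean of all tested compounds plus 3 SD, cut at about 24% in these data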;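 also: 0% = enzyme with DMSO and 100% = wells lacking PAFAH1B2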
Target sequence (P68402 whole entry, looked up): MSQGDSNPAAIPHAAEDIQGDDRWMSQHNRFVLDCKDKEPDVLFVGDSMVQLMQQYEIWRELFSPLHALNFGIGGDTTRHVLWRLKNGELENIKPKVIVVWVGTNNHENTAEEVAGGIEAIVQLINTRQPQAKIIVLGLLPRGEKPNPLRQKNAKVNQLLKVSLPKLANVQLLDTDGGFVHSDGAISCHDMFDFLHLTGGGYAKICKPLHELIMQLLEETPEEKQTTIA
PAFAH2 FP inh: PAFAH2 enzyme inhibitors, primary screen, biochemical, fluorescence polarization, human; Platelet-activating factor acetylhydrolase 2, cytoplasmic (Homo sapiens), Q99487; recombinant PAFAH2, FP-rhodamine activity probe; inhibition, % at 3.39 µM; hit rate 0.99% among 340,000; AID 492956, 2010;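 active = inhibition above the mean over all tested compounds plus 3 SD, cut at about 30% in these data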;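 also: inhibitors block probe labeling of enzyme so polarization drops; 0% = enzyme with DMSO and 100% = wells lacking PAFAH2 protein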
PP5 inh: PP5 phosphatase inhibitors, primary screen, biochemical, fluorescence; purified PP5c, OMFP substrate fluorescence; hit rate 0.18% among 320,000; Serine/threonine-protein phosphatase 5 (Homo sapiens), P53041; inhibition, % at 6.7 µM; AID 1987, 2009;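 active = inhibition above the campaign's mean inhibition across all tested compounds plus 3 SD, cut at about 9.5% in these data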;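 also: 0% = DMSO only and 100% = 100 µM cantharidin control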
pPAFAH inh: pPAFAH enzyme inhibitors, primary screen, biochemical, fluorescence polarization, human; Platelet-activating factor acetylhydrolase (Homo sapiens), Q13093; recombinant pPAFAH, FP-rhodamine probe fluorescence polarization; inhibition, % at 3.39 µM; hit rate 1.5% among 330,000;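 active = inhibition above the mean inhibition across the screen plus 3 SD, cut at about 25% in these data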;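 also: inhibitors block binding of the rhodamine activity-based probe so polarization drops; 0% = enzyme with DMSO and 100% = wells lacking pPAFAH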
PAFAH1B3 inh: PAFAH1B3 enzyme inhibitors, primary screen, biochemical, fluorescence polarization, human; inhibition, % at 3.39 µM; hit rate 0.28% among 340,000; recombinant PAFAH1B3, FP-rhodamine probe;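 active = inhibition above the screen-wide average of all tested compounds plus 3 SD, cut at about 25% in these data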;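 also: 0% = enzyme with DMSO only and 100% = wells lacking PAFAH1B3 protein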
PP1 inh confirm: PP1 phosphatase inhibitors, confirmation, biochemical, fluorescence, OMFP substrate, triplicate | shares compounds with PP1 inh | inhibition, % at 6.7 µM | hit rate 52% among 1,900 | purified PP1alpha;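 active = mean PP1 inhibition above a set limit taken from the earlier primary screen, cut at about 15% in these data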
PP5 inh counter: PP5 phosphatase inhibition by PP1 hits, confirmation, counter-screen for PP1 inhibitor project, biochemical, fluorescence, triplicate. hit rate 4% among 1,900. inhibition, % at 6.7 µM. shares compounds with PP1 inh. purified PP5c, OMFP fluorescence;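 active = mean PP5 inhibition over triplicate wells above about 9.5% taken from the earlier PP1 screen, limit read from the data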
An asterisk follows results filed as active; . = no result given.

SMILES	PP1 inh	PAFAH1B2 FP inh	PAFAH2 FP inh	PP5 inh	pPAFAH inh	PAFAH1B3 inh	PP1 inh confirm	PP5 inh counter
COc1ccc(C2CC(c3ccccc3F)=NN2c2ccc(S(N)(=O)=O)cc2)cc1 (stereo unspecified)	.	5.3	-3.0	.	12.6	6.7	.	.
CCOC(=O)c1sc(N2C(=O)C(O)=C(C(=O)c3ccc(C)o3)C2c2ccc(OC)c(OC)c2)nc1C (stereo unspecified)	37.3*	1.2	-1.5	1.5	5.5	2.8	35.1*	4.9
CCOC(=O)C1(C)C=C(Nc2ccccc2)C(=O)N1c1ccccc1 (stereo unspecified)	29.1*	0.4	-2.3	0.9	4.4	-0.4	0.8	-2.4
CC(C)(C)c1cc(NCCCn2ccnc2)n2ncc(-c3ccccc3)c2n1	21.3*	.	.	2.2	6.8	.	13.8	2.7
O=c1[nH]c2cc(F)ccc2c2ccc(F)cc12	.	7.2	0.7	.	.	4.2	.	.
O=C(Nc1ccc2oc(-c3cccnc3)nc2c1)c1ccc2c(c1)OCCO2	30.1*	-0.3	5.1	4.3	15.0	-4.2	14.4	-5.1
O=C(N/N=C/c1ccccn1)NC12CC3CC(CC(C3)C1)C2	-1.6	.	.	2.9	6.0	.	.	.
Cc1ccc(C)c(S(=O)(=O)N2CCN(Cc3ccc(O)c4ncccc34)CC2)c1	31.4*	1.6	-0.5	6.3	-3.0	4.1	29.9*	-6.8
CCOC(=O)N1CCN(C(=O)COc2cc(=O)n(C)c3ccccc23)CC1	-5.4	0.9	-4.0	0.5	1.4	-8.1	.	.
Cc1ccc(NC(=O)CSc2nc(O)cc(=O)n2-c2ccc(C)cc2)cc1	24.9*	-2.4	-0.3	0.5	-8.6	-5.6	0.9	-0.6
COc1ccccc1N1C(=O)c2ccc(C(=O)Nc3ccccc3O)cc2C1=O	-2.1	2.1	2.0	-1.5	0.6	3.0	.	.
Cc1ccc(C(=O)c2coc3c2C(=O)C(=O)c2ccccc2-3)cc1	5.7	6.0	0.2	3.3	11.3	-0.4	.	.
O=C1CCC(C(=O)OCc2nnc(-c3ccc(Cl)cc3)o2)=NN1	1.6	4.2	7.3	0.7	1.6	2.7	.	.
C=CCOc1cccc(C2C(C(=O)c3ccc(C)o3)=C(O)C(=O)N2c2nccs2)c1 (stereo unspecified)	21.6*	0.2	10.6	-0.8	9.9	-5.2	15.3*	-1.9
COc1cc(/C=C2/NC(=O)N(CC(=O)Nc3ccc(C)cc3)C2=O)ccc1Oc1ccc([N+](=O)[O-])cn1	19.4*	4.5	-9.7	-1.2	0.2	-0.2	23.4*	-2.2
Cc1cc(C(=O)C(C)OC(=O)c2ccc(NC(=O)CC#N)cc2)c(C)n1-c1ccccc1 (stereo unspecified)	18.9*	-8.4	-19.1	2.8	-19.4	-9.8	5.9	-0.2
O=C1/C(=C\c2cc([N+](=O)[O-])ccc2O)SC(=S)N1Cc1ccc(Cl)cc1	6.9	-212.2	-91.4	-0.8	-16.3	-124.3	.	.
O=C(CN1C(=O)CCC1=O)Nc1nc(-c2nc3ccccc3s2)cs1	-2.5	-0.3	2.9	0.1	4.5	3.7	.	.
O=C(Cc1ccc(Cl)cc1)Nc1ncc([N+](=O)[O-])s1	.	15.9	9.5	.	.	2.6	.	.
COC(=O)CCC(=O)OC1(C)C(=O)C=C2C=C(C3CC3)N(c3ccc(CO)cc3)C=C2C1=O (stereo unspecified)	19.0*	.	.	6.9	10.6	.	19.8*	9.9*
CCc1ccc2c(c1)C(NC(C)=O)C(=O)N2CCN1CCOCC1 (stereo unspecified)	40.6*	0.6	-1.7	3.6	1.5	7.8	36.3*	-4.4
S=c1[nH]nc(CSCCOc2ccccc2)o1	-3.4	7.6	-0.3	-0.9	9.1	18.0	.	.
COc1ccccc1C/C(N)=N/OC(=O)c1ccc(C)c([N+](=O)[O-])c1	-4.0	2.1	24.2	1.1	6.5	4.7	.	.
CCc1nnc(NC(=O)CSc2sc3c(O)cc(=O)[nH]c3c2C#N)s1	18.1*	19.1	29.6	0.3	31.8*	24.8	3.1	-3.0
O[C@@H]1CN(Cc2ccc(-n3cccn3)cc2)CC[C@H]1N1CCN(c2ccccc2F)CC1	-3.5	1.8	-5.8	1.2	0.1	6.9	.	.
SMILES	PP1 inh	PAFAH1B2 FP inh	PAFAH2 FP inh	PP5 inh	pPAFAH inh	PAFAH1B3 inh	PP1 inh confirm	PP5 inh counter
Cc1ccc(SCc2nc3ccccc3n2CC(=O)Nc2ccccc2)cc1	1.2	13.6	-2.6	3.7	-2.6	3.1	.	.
Cc1ccccc1Nc1c(-c2ccccn2)nc2ccccn12	34.3*	6.5	14.1	3.3	20.8	2.7	12.4	2.3
O=C(N=Nc1c(O)[nH]c2ccc([N+](=O)[O-])cc12)c1ccccc1[N+](=O)[O-]	2.7	6.1	12.4	1.4	9.4	3.2	.	.
Fc1cccc(CSc2ccc3nnc(-c4ccccn4)n3n2)c1	18.5*	4.9	1.9	1.9	-2.6	-3.7	0.9	-4.6
CCOc1ccc(CNC(=O)CCn2c(=O)oc3ccccc32)cc1	23.3*	8.7	-3.0	3.0	4.9	-0.2	-4.4	-4.5
CC1CCN(c2ccc3c(c2)S(=O)(=O)c2cccc(C(=O)NC4CCCCC4)c2C3=O)CC1	5.0	10.7	-6.3	0.8	4.4	-7.5	.	.
Cc1cnc(C(=O)OCC(=O)Nc2ccc(C)c(S(=O)(=O)N3CCOCC3)c2)cn1	.	2.8	-0.7	.	-4.2	13.7	.	.
Cc1cc2oc(C(=O)Nc3ccc(S(=O)(=O)Nc4nccs4)cc3)cc(=O)c2cc1Cl	38.9*	-4.5	2.8	-1.3	17.5	-5.0	31.1*	-3.0
C#CCn1c(=NC(=O)c2cc(-c3cccs3)nc3ccccc23)sc2cc(S(N)(=O)=O)ccc21	20.3*	-1.4	-29.5	3.5	-28.3	-10.1	4.0	-0.5
Cc1ccc(NC(=O)Nc2ncnc3nc[nH]c23)cc1	-0.8	3.6	4.2	1.1	-3.0	5.7	.	.
COc1cc(Br)c(/C=C/c2ccc3cccc(O)c3n2)cc1OC	4.5	4.7	1.0	1.3	7.2	9.0	.	.
COC(=O)[C@H](CC(C)C)NC(=O)Nc1ccc(S(N)(=O)=O)cc1	0.1	4.5	1.7	1.1	2.1	-1.1	.	.
CCC(Sc1nc2ncccc2[nH]1)C(=O)NCCc1ccccc1 (stereo unspecified)	-5.0	3.0	7.9	-1.8	-3.0	-11.1	.	.
COc1ccc(NS(=O)(=O)c2ccc(NC(=O)c3ccc(CN4CCOCC4)cc3)cc2)cc1	-1.2	-4.5	-6.8	0.1	21.3	5.5	.	.
